# Data taken from the supplement of paper PMC10849652.
# Targets with a hit are over-represented here; the source holds about 7,900 in all. About 0.6% of all pairs of compound and target were hits.
# Compound: CO[C@H]1C[C@@H]2CC[C@@H](C)[C@@](O)(O2)C(=O)C(=O)N2CCCC[C@H]2C(=O)O[C@H]([C@H](C)C[C@@H]2CC[C@H](n3cnnn3)[C@H](OC)C2)CC(=O)[C@H](C)/C=C(\C)[C@@H](O)[C@@H](OC)C(=O)[C@H](C)C[C@H](C)/C=C/C=C/C=C/1C [zotarolimus]
# Assay: log2 fold change, soluble protein after heating vs DMSO (PISA); higher = thermal stabilisation; K562 cells, 10 uM, 30 min; active = over 0.2 and 3.5 SD of the protein, either way, in both replicates (recomputed)
# Summary of the method: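 K562 cells at 2×10^6 cells/mL were treated with 10 μM compound for 30 min. Aliquots were heated for 3 min across 48°C-58°C, pooled, and extracted in PBS with 0.5% NP-40 at 4°C; soluble protein was the supernatant after 21,000xg for 90 min. Soluble protein was quantified by TMTpro 16plex LC-MS/MS with channel sums equalised, and reported as log2 fold change in thermal stability against DMSO controls, with values from duplicates.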
# Sequence of UniProt Q96PV7 (Q96PV7 whole entry, looked up): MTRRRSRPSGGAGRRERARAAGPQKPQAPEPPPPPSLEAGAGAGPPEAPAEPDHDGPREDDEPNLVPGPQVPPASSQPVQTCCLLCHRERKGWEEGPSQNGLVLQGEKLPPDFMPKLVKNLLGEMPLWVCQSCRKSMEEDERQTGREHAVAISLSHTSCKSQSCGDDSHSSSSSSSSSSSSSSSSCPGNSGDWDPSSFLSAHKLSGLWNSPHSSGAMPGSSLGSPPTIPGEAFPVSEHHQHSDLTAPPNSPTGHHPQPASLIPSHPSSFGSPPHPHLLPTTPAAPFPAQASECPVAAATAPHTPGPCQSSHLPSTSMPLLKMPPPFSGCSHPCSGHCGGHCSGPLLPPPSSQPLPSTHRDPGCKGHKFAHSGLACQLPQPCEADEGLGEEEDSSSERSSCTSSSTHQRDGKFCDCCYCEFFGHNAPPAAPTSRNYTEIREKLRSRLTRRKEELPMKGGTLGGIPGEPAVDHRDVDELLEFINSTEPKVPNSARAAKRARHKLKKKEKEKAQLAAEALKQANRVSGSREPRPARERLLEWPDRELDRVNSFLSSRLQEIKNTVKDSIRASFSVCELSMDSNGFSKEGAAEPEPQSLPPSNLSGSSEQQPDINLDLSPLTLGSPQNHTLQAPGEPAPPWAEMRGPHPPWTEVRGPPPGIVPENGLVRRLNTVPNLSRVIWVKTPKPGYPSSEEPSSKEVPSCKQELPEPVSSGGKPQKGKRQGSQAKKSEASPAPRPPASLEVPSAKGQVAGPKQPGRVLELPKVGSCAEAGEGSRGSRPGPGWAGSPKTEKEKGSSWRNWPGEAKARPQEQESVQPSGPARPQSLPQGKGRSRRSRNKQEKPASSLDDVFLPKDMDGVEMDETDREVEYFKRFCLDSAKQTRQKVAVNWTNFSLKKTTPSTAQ
# Sequence of UniProt P32519 (P32519 whole entry, looked up): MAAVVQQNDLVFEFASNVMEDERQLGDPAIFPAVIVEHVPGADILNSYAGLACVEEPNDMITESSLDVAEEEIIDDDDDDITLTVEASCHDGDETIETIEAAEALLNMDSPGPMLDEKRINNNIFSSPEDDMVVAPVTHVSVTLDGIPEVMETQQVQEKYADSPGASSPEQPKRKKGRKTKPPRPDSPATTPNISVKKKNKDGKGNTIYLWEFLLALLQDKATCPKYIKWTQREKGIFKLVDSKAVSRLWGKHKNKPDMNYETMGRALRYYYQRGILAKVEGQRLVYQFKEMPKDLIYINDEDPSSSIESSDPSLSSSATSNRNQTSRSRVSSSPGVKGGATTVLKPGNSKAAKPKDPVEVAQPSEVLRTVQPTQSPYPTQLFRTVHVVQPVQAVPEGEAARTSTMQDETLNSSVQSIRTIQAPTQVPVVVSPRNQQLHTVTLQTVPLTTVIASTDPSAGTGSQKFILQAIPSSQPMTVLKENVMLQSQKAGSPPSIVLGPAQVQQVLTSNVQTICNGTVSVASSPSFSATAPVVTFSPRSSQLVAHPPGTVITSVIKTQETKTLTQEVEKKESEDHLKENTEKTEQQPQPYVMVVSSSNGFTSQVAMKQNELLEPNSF
# Sequence of UniProt O94905 (O94905 whole entry, looked up): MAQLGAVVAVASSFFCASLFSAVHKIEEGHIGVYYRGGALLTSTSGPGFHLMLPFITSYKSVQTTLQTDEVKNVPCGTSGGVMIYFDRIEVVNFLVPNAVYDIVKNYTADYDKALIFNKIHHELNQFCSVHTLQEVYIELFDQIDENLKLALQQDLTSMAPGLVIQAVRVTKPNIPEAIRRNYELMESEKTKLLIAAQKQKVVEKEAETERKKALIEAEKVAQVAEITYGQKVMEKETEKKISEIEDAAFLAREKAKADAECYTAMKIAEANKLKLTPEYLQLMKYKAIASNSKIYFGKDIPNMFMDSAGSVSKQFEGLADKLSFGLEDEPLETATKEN
# Sequence of UniProt Q96GE9 (Q96GE9 whole entry, looked up): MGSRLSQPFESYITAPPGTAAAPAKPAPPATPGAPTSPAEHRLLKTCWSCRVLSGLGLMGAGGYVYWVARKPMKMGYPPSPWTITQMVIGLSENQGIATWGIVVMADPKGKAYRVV
# Sequence of UniProt Q01780 (Q01780 whole entry, looked up): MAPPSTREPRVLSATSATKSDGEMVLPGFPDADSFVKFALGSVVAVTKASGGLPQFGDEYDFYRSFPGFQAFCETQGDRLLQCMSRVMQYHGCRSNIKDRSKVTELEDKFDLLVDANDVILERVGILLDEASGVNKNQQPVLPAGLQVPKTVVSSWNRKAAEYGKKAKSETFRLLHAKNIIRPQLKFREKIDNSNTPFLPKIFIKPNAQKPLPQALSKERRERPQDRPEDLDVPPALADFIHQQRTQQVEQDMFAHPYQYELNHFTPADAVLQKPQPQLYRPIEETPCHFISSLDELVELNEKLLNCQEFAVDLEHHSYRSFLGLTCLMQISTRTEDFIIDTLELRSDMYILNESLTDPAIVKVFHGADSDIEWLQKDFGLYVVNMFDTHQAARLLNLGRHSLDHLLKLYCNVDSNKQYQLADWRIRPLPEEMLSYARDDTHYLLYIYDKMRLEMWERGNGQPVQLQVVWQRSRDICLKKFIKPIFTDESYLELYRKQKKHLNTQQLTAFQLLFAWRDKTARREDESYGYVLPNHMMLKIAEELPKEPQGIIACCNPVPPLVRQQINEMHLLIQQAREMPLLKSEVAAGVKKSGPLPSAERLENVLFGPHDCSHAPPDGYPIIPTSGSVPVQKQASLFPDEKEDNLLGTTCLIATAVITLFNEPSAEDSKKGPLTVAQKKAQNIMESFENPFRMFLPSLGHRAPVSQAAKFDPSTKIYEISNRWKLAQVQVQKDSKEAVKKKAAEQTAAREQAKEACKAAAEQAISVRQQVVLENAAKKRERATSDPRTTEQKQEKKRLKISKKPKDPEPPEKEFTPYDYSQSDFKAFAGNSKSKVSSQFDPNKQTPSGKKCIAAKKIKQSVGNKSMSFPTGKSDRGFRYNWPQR
# Sequence of UniProt Q14689 (Q14689 whole entry, looked up): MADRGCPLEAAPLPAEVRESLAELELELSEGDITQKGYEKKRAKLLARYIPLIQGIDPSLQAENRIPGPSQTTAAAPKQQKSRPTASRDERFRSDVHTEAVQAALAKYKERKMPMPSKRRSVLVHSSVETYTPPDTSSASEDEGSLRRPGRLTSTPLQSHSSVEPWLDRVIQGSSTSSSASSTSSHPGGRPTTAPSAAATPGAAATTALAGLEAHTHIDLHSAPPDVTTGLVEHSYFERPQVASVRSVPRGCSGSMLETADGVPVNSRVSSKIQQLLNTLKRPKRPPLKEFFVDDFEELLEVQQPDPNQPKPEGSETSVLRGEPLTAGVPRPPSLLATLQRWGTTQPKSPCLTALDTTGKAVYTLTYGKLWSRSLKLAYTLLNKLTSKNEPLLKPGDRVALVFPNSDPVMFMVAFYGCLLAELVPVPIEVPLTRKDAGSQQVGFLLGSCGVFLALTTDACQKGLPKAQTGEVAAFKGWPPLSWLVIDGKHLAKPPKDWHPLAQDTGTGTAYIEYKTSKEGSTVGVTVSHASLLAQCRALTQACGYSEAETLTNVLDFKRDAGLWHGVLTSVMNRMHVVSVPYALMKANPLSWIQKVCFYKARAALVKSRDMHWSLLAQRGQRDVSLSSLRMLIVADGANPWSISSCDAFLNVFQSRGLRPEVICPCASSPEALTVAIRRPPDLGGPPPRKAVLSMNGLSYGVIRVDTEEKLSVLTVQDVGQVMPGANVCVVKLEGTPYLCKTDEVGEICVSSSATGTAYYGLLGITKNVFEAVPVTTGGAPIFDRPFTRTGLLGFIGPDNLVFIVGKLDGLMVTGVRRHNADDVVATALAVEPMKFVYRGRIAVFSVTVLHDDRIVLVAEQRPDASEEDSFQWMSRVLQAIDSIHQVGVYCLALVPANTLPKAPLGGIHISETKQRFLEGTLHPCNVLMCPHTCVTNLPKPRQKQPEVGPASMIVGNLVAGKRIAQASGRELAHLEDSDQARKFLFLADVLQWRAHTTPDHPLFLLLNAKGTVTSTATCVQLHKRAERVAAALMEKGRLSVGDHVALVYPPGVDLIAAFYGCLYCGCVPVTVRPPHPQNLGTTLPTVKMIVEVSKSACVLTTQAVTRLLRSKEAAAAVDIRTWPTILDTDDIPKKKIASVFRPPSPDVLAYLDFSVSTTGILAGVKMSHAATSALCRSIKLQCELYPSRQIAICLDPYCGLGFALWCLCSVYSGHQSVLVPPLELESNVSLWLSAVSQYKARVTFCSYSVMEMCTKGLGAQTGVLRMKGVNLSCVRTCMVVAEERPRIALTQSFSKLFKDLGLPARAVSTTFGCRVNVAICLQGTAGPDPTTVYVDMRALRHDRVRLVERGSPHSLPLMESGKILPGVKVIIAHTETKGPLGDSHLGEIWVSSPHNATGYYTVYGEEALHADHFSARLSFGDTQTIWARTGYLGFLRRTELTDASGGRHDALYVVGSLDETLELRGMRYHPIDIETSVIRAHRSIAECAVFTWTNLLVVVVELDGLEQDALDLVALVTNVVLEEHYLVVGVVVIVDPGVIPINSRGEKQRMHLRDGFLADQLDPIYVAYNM
# Sequence of UniProt Q8NBI2 (Q8NBI2 whole entry, looked up): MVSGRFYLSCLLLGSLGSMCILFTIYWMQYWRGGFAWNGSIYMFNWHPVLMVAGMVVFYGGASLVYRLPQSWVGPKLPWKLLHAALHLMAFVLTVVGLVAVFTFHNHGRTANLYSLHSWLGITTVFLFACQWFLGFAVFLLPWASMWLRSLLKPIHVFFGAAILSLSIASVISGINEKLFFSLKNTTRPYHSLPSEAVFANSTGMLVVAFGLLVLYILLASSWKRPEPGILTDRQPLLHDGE
# Sequence of UniProt Q9NWS6 (Q9NWS6 whole entry, looked up): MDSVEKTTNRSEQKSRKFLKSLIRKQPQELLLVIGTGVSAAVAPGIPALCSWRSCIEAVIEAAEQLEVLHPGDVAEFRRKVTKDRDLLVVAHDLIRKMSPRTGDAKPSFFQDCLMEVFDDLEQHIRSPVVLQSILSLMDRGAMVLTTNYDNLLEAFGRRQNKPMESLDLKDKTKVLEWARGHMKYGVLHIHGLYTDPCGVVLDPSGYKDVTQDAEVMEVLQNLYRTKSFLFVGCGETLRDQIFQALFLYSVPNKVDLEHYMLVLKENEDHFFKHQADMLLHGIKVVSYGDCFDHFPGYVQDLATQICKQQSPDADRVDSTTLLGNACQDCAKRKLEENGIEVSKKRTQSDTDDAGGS
row,Target,log2 fold change
1,CTNNB1 (UniProt P35222),0.029 (inactive)
2,DENND10 (UniProt Q8TCE6),-0.017 (inactive)
3,EXOSC10 (UniProt Q01780),0.115 (inactive)
4,EXOC4 (UniProt Q96A65),0.065 (inactive)
5,DEGS1 (UniProt O15121),0.027 (inactive)
6,DDX27 (UniProt Q96GQ7),0.071 (inactive)
7,EDC4 (UniProt Q6P2E9),0.001 (inactive)
8,CTSV (UniProt O60911),-0.011 (inactive)
9,CYB561A3 isoform 2 (UniProt Q8NBI2),0.011 (inactive)
10,DCP2 (UniProt Q8IU60),-0.037 (inactive)
11,ERLIN2 (UniProt O94905),0.034 (inactive)
12,DPYSL2 (UniProt Q16555),-0.06 (inactive)
13,ELAC1 (UniProt Q9H777),-0.06 (inactive)
14,FAM50A (UniProt Q14320),0.026 (inactive)
15,FAM118A (UniProt Q9NWS6),0.032 (inactive)
16,DIP2A (UniProt Q14689),-0.018 (inactive)
17,DNAJC24 (UniProt Q6P3W2),0.004 (inactive)
18,EZH2 isoform 2 (UniProt Q15910),-0.073 (inactive)
19,DHRS13 (UniProt Q6UX07),0.271 (inactive)
20,FAM193B (UniProt Q96PV7),-0.077 (inactive)
21,ECPAS (UniProt Q5VYK3),0.033 (inactive)
22,DMAC1 (UniProt Q96GE9),-0.04 (inactive)
23,ELF1 (UniProt P32519),-0.019 (inactive)
